From PubChem BioAssay (NCI) come the findings set out here.

Molecules are shown by their SMILES. Compounds without any hit were thinned out: in the full panel of roughly 83,000, 20% have a hit.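 Method: cells in 96-well plates; compound added at one concentration; 48 h incubation; percent growth measured; values under 10 scored active.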 Unmarked numbers belong to inactive results. Activity calls are given as the source filed them.

Among the test systems are HCT-15 colon; HT29 colon; SNB-75 CNS; SNB-19 CNS; U251 CNS; PC-3 prostate; SK-MEL-5 melanoma; UACC-62 melanoma; LOX IMVI melanoma; SK-MEL-28 melanoma.
Holding throughout (assay): NCI-60 one-dose screen, 48 h (100 = growth as untreated, 0 = no growth, -100 = all killed)
Holding throughout (settings): 10 µM unless noted

`CN1CCN(S(=O)(=O)O[C@@H]2C(=O)N(c3cc4c5ccccc5ccc4c4ccccc34)[C@H]2c2ccc(F)cn2)CC1`: the growth was 84.8% in the test on HCT-15 colon; 82% in the test with HT29 colon; 74.6% with SNB-75 CNS; 85% with SNB-19 CNS; 78.6% in the test on U251 CNS; 63.9% in the test with PC-3 prostate. For the same compound, the growth in the test with SK-MEL-5 melanoma was 88.7%; with UACC-62 melanoma, 86.5%; with LOX IMVI melanoma, 84.5%; with SK-MEL-28 melanoma, 113%.
`CCCCN(CCCC)CC(CN(CC)CC)OC(=O)Nc1ccccc1` (stereo not given): the growth in the test on HCT-15 colon was 63.4%; in the test with HT29 colon, 37.1%; in the test with SNB-75 CNS, 78.3%; in the test on SNB-19 CNS it was 107%; in the test with U251 CNS, 96.8%; in the test on PC-3 prostate, 89.6%. The growth was 100% in the test on SK-MEL-5 melanoma, 111% with UACC-62 melanoma, 87.7% in the test with LOX IMVI melanoma and 105% with SK-MEL-28 melanoma.
Turning to `CSc1nc(-c2ccco2)c2c(N)[nH]nc2n1`, the growth with HCT-15 colon was 102%; in the test on HT29 colon, 93.6%; in the test on SNB-75 CNS, 103%; in the test with SNB-19 CNS it was 110%; with U251 CNS, 103%; in the test with PC-3 prostate, 101%. The growth is 100% with SK-MEL-5 melanoma, 92.2% in the test with UACC-62 melanoma, 92.3% in the test with LOX IMVI melanoma and 112% in the test with SK-MEL-28 melanoma.
Consider `CN(C)c1ccc(-c2ccc3[nH]c(=O)nc(-c4ccc(F)cc4)c3c2)cn1`, for which the growth in the test on HCT-15 colon was 33.2%; in the test with HT29 colon, 11%; in the test on SNB-75 CNS, 11.2%; in the test on SNB-19 CNS it was 36.2%; in the test with U251 CNS, 31.3%; with PC-3 prostate it was 41.7%. In addition, the growth was 20.3% with SK-MEL-5 melanoma, 28.4% in the test on UACC-62 melanoma, 41.3% in the test on LOX IMVI melanoma and 69.2% in the test with SK-MEL-28 melanoma.
Consider `O=C(/C(=C\c1c(-c2ccccc2)[nH]c2ccccc12)S(=O)(=O)c1ccccc1)c1ccccc1`, for which the growth was 57.4% in the test on HCT-15 colon; 65.9% in the test on HT29 colon; 45.4% with SNB-75 CNS; 73.8% in the test with SNB-19 CNS; 58.6% in the test on U251 CNS; 16.6% with PC-3 prostate. The growth with SK-MEL-5 melanoma was 47.7%; in the test with UACC-62 melanoma, 39.8%; in the test with LOX IMVI melanoma it was 58.9%; in the test on SK-MEL-28 melanoma, 76.2%.
For `OCCNc1nc(NCCO)nc(Nc2ccc(C3=NN(c4cc(Cl)cc(Cl)c4)C(c4ccc(Cl)cc4)C3)cc2)n1` (stereo not given), the growth was 5.12% (active) with HCT-15 colon; -46% (active) with HT29 colon; -6.43% (active) in the test on SNB-75 CNS; 15.8% in the test with SNB-19 CNS; -47.8% (active) in the test with U251 CNS; -12.1% (active) in the test with PC-3 prostate. For the same compound, the growth in the test with SK-MEL-5 melanoma is 24.9%; in the test with UACC-62 melanoma, 13.1%; in the test with LOX IMVI melanoma, -53.4% (active); in the test with SK-MEL-28 melanoma, -55.8% (active).
As to `CC(=O)OC[C@]12CC[C@@H](c3cn(Cc4ccc(Cn5cc([C@@H]6CC[C@]7(COC(C)=O)CC[C@]8(C)[C@H](CC[C@@H]9[C@@]%10(C)CC[C@H](OC(C)=O)C(C)(C)[C@@H]%10CC[C@]98C)[C@@H]67)nn5)cc4)nn3)[C@@H]1[C@H]1CC[C@@H]3[C@@]4(C)CC[C@H](OC(C)=O)C(C)(C)[C@@H]4CC[C@@]3(C)[C@]1(C)CC2`, the growth with HCT-15 colon is 102%; in the test with HT29 colon, 97.2%; in the test on SNB-75 CNS it was 105%; in the test with SNB-19 CNS, 96.7%; with U251 CNS it was 103%; with PC-3 prostate it was 104%. Further, the growth in the test on SK-MEL-5 melanoma was 105%; in the test with UACC-62 melanoma, 95.8%; with LOX IMVI melanoma, 97.3%; in the test with SK-MEL-28 melanoma it was 99.8%.
Turning to `NC(=O)c1ccc(C2C3=C(CCCC3=O)OC3=C2C(=O)c2ccccc2C3=O)cc1` (stereo not given), the growth in the test on HCT-15 colon was 53.8%; with HT29 colon, 29.7%; with SNB-75 CNS, -1.57% (active); in the test with SNB-19 CNS it was 49.6%; in the test on U251 CNS, 0.896% (active); in the test on PC-3 prostate, 12.3%. The growth in the test on SK-MEL-5 melanoma is -93.9% (active); in the test with UACC-62 melanoma, -38.8% (active); with LOX IMVI melanoma, -19.3% (active); with SK-MEL-28 melanoma it was 59.6%.
In the case of `O=C1Nc2ccc(Br)cc2/C1=N\N=C/c1cn(Cc2ccccc2)c2ccccc12`, the growth with HCT-15 colon is 103%; in the test on HT29 colon, 91%; in the test on SNB-75 CNS, 84.7%; in the test with SNB-19 CNS, 98%; with U251 CNS it was 94.6%; in the test with PC-3 prostate, 75.1%. Moreover, the growth in the test on SK-MEL-5 melanoma was 97.2%; in the test with UACC-62 melanoma, 79.4%; in the test on LOX IMVI melanoma, 98.1%; with SK-MEL-28 melanoma, 105%.
With `COc1cccc(C(=O)OCCn2nc3c4c(cccc42)C(=O)c2ccccc2-3)c1O`, the growth was 28% with HCT-15 colon; 79.3% with HT29 colon; 22.8% in the test on SNB-75 CNS; 38.3% in the test on SNB-19 CNS; 33.9% with U251 CNS; 20.5% in the test with PC-3 prostate. The growth in the test with SK-MEL-5 melanoma is 36.4%; in the test on UACC-62 melanoma, 31.3%; with LOX IMVI melanoma it was 37.6%; with SK-MEL-28 melanoma it was 72.5%.
`COc1cc(C2=NN(C(C)=O)C(c3cccc(Nc4ccnc5cc(C(F)(F)F)ccc45)c3)C2)cc(OC)c1OC` (stereo not given): the growth with HCT-15 colon was 39.9%; with HT29 colon it was 22.1%; in the test on SNB-75 CNS, 76.1%; with SNB-19 CNS it was 60.9%; in the test with U251 CNS, 58.7%; in the test on PC-3 prostate, 25%. For the same compound, the growth in the test on SK-MEL-5 melanoma was 27.8%; in the test with UACC-62 melanoma, 69%; with LOX IMVI melanoma, 53.2%; in the test on SK-MEL-28 melanoma, 66.5%.
In the case of `CCCCCOC(=O)c1ccccc1O`, the growth in the test on HCT-15 colon is 97.4%; with HT29 colon, 96.5%; in the test on SNB-75 CNS it was 83.1%; in the test on SNB-19 CNS it was 106%; in the test with U251 CNS, 101%; in the test with PC-3 prostate it was 86.9%. In addition, the growth was 103% in the test on SK-MEL-5 melanoma, 97.9% in the test on UACC-62 melanoma, 104% with LOX IMVI melanoma and 110% in the test with SK-MEL-28 melanoma.
For the compound `Cc1cccc(C)c1Nc1nnc(-c2ccc(F)cc2)o1`, the growth in the test with HCT-15 colon was 110%; in the test with HT29 colon, 111%; with SNB-75 CNS, 80.2%; with SNB-19 CNS, 104%; with U251 CNS it was 104%; in the test with PC-3 prostate, 98.6%. The growth with SK-MEL-5 melanoma is 98.9%; in the test on UACC-62 melanoma, 103%; in the test with LOX IMVI melanoma, 95.1%; in the test with SK-MEL-28 melanoma it was 100%.
